Unmarked numbers belong to inactive results. For part of these data: Entries with a potency or affinity are not part of this list. Activity calls are given as the source filed them. Unless noted, how the calls were made is not given here.

Assay [1] can be described thus: antimalarial activity against Dd2 strain (AID 2302;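 active means growth inhibition above 50% at the single 2 µM test dose, taken to imply half-maximal potency below 2 µM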;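 further: 0% = DMSO untreated growth and 100% = chloroquine plus artemisinin killed control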). To be noted: P. falciparum Dd2 in RBCs, LDH growth readout, 72 h; at 2 µM; hits give high values.
Assay [2] in a line: human hepatoma cell viability loss – ATP luminescence, cytotoxicity control for P. falciparum antimalarial project, primary screen (AID 2303;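 active means inhibition above 50%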;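 further: 0% = DMSO wells and 100% = digitonin-killed cells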). As to conditions: HepG2 viability, 24-48 h, at 10 µM, hits give high values.
Assay [3] deals with L-lactate dehydrogenase (Plasmodium falciparum (isolate CDC / Honduras)) (UniProt Q27743). The assay can be described thus: PfLDH activity inhibition – cell lysate, 3D7 strain, counter-screen for P. falciparum growth inhibition project (AID 2304).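 Further: 0% = vehicle and 100% = reference inhibitor.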 As to conditions: P. falciparum 3D7 crude extract, LDH APAD/NBT absorbance; at 2 µM; hits give high values. Background: A counterscreen serves to expose hits that act by an unwanted route or on another target.
Sequence of L-lactate dehydrogenase (Plasmodium falciparum (isolate CDC / Honduras)) (Q27743 whole entry, looked up): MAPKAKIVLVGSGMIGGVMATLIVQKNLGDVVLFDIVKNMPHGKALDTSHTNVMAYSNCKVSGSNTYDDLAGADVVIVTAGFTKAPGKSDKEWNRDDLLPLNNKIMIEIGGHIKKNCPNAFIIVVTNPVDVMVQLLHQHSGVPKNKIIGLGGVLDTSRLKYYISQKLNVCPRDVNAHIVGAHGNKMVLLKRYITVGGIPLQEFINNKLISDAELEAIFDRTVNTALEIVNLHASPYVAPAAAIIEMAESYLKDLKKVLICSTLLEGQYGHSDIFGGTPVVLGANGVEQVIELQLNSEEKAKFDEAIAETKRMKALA

Assay [4] is described as follows: inhibition of 3D7 malaria parasite growth – strain 3D7 (AID 2306).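 Further: 0% = DMSO wells and 100% = chloroquine plus artemisinin control wells.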 To be noted: P. falciparum 3D7 erythrocytic growth, LDH absorbance, 72 h; at 2 µM; hits give high values.
For assay [5], the target named is Calcium-dependent protein kinase 1 (Plasmodium falciparum (isolate 3D7)) (UniProt P62344). The assay can be described thus: PfCDPK1 kinase inhibitors, biochemical, TCAMS library (AID 1159585; cut-off not given, nearly all actives have IC50 up to about 0.98 µM;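 further: inhibitors leave more ATP so luminescence rises with inhibition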). As to conditions: recombinant PfCDPK1, Kinase-Glo ATP depletion luminescence. In general terms: Kinase-Glo measures the ATP left after a reaction by luminescence.
Sequence of Calcium-dependent protein kinase 1 (Plasmodium falciparum (isolate 3D7)) (P62344 whole entry, looked up): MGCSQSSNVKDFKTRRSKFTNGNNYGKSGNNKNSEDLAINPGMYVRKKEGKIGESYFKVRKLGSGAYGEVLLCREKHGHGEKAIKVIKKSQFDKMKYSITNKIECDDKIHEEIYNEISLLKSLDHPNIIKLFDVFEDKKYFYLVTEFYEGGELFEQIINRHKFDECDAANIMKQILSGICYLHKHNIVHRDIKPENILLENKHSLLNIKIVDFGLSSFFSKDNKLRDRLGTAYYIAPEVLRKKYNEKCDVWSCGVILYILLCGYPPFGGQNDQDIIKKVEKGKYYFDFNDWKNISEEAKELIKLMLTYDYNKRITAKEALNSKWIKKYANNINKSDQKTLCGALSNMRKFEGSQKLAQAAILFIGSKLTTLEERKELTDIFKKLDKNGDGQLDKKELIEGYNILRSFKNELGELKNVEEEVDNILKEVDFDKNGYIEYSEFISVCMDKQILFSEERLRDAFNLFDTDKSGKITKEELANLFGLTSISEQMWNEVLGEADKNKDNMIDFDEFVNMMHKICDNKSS
The target in assay [6] is Plasmodium falciparum protein kinase 6 (PK6, PF3D7_1337100) (UniProt Q8IDW1). Briefly: PfPK6 kinase inhibitors, biochemical, TCAMS library (AID 1159586). As to conditions: recombinant PfPK6, Kinase-Glo ATP depletion luminescence.
Sequence of Plasmodium falciparum protein kinase 6 (PK6, PF3D7_1337100) (Q8IDW1 1-305): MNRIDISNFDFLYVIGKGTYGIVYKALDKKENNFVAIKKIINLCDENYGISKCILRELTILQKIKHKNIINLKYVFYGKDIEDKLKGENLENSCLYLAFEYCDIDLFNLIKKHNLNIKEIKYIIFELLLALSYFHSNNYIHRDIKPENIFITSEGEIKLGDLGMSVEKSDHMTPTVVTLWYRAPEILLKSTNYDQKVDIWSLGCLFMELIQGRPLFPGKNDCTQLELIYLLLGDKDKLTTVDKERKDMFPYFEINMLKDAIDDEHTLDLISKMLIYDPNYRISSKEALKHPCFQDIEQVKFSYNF
In assay [7] the target is Protein kinase 7 (PK7), Plasmodium falciparum 3D7 (PF3D7_0213400) (UniProt Q7YTF7). Briefly: inhibition of Plasmodium PK7 catalytic activity – biochemical, TCAMS antimalarial set, Kinase-Glo luminescence (AID 1159587). As to conditions: recombinant PfPK7, Kinase-Glo ATP depletion luminescence.
Sequence of Protein kinase 7 (PK7), Plasmodium falciparum 3D7 (PF3D7_0213400) (Q7YTF7 1-343): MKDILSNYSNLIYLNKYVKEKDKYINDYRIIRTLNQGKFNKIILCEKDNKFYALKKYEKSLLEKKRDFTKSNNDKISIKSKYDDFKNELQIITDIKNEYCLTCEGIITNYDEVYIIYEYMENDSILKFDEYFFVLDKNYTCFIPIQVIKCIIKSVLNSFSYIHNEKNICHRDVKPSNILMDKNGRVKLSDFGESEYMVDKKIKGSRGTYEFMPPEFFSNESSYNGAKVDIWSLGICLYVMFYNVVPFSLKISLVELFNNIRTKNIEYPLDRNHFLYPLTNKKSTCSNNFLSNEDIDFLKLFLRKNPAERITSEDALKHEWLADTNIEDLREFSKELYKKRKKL
The target in assay [8] is Calcium-dependent protein kinase 4 (Plasmodium falciparum (isolate 3D7)) (UniProt Q8IBS5). The assay can be described thus: PfCDPK4 kinase inhibitors, biochemical, TCAMS library (AID 1159588; cut-off not given, nearly all actives have IC50 up to about 0.91 µM). To be noted: recombinant PfCDPK4, Kinase-Glo ATP depletion luminescence.
Sequence of Calcium-dependent protein kinase 4 (Plasmodium falciparum (isolate 3D7)) (Q8IBS5 whole entry, looked up): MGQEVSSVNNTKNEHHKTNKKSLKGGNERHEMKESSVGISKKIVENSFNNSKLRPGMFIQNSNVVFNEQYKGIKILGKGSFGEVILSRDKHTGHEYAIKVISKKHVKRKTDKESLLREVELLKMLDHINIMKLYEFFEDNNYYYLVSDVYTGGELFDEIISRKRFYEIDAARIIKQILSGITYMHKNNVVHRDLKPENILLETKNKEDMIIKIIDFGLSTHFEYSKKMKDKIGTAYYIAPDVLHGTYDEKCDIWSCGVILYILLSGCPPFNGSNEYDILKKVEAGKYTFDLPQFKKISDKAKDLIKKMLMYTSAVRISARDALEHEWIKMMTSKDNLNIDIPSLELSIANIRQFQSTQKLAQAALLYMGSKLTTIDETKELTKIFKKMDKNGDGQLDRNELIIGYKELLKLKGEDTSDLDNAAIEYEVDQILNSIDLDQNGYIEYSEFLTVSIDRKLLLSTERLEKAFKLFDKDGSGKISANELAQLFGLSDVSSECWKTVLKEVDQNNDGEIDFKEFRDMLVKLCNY

As to `CN(Cc1c(Cl)cnn1C)S(=O)(=O)c1ccc2ccccc2c1`, the growth inhibition in assay [1] was 36%; in assay [4], 94% (active). Further, the inhibition – broadly, the drop in the measured response relative to a control, in per cent – in assay [2] was 7%; in assay [3], -2%. The result in assay [5], in assay [6], in assay [7] and in assay [8] was inactive.

Consider `COc1cc2nc(NCCc3ccccc3)nc(N(C)Cc3ccccc3)c2cc1OC`, for which the growth inhibition was 58% (active) in assay [1] and 96% (active) in assay [4]. Moreover, the figures for the inhibition in assay [2] and in assay [3] were 31% and -6%, respectively. In addition, the result in assay [5], in assay [6], in assay [7] and in assay [8] was inactive.

In the case of `CCN(CC)CCCC(C)Nc1ccnc2[nH]c3ccccc3c12` (stereo not drawn), the growth inhibition is 38% in assay [1] and 82% (active) in assay [4]. For the same compound, the inhibition in assay [2] was 0%; in assay [3], 6%. Moreover, the result in assay [5], in assay [6], in assay [7] and in assay [8] was inactive.

In the case of `COc1ccc2ccc(OC)c(CNCCCCCCNCc3c(OC)ccc4ccc(OC)cc34)c2c1`, the growth inhibition in assay [1] is 32%; in assay [4], 101% (active). Moreover, the inhibition is 100% (active) in assay [2] and -6% in assay [3]. Besides, the result in assay [5], in assay [6], in assay [7] and in assay [8] was inactive.

`O=C(Nc1ccc(S(=O)(=O)NCCCN2CCOCC2)cc1)c1cc(-c2ccccc2)n[nH]1`: the growth inhibition in assay [1] is 29%; in assay [4], 82% (active). Further, the inhibition was 16% in assay [2] and 1% in assay [3]. Moreover, the result in assay [5], in assay [6], in assay [7] and in assay [8] was inactive.

Regarding `O=C1COc2ccccc2N1C/C=C(\CN1CCC(c2ccccc2)CC1)c1cc(Cl)cc(Cl)c1`, the growth inhibition was 72% (active) in assay [1] and 91% (active) in assay [4]. In addition, the figures for the inhibition in assay [2] and in assay [3] were 14% and -4%, respectively. Besides, the outcome in assay [5], in assay [6], in assay [7] and in assay [8] was inactive.

For the compound `FC(F)(F)c1cccc(Nc2nc3nonc3nc2NC2C3CC4CC(C3)CC2C4)c1` (stereo not drawn), the growth inhibition in assay [1] was 100% (active); in assay [4], 103% (active). For the same compound, the results for the inhibition in assay [2] and in assay [3] were 72% (active) and -2%, respectively. In addition, the result in assay [5], in assay [6], in assay [7] and in assay [8] was inactive.

As to `Cc1nc2ccc(NC(=O)Nc3ccnc4ccc(C(F)(F)F)cc34)cc2o1`, the values for the growth inhibition in assay [1] and in assay [4] were 24% and 89% (active), respectively. Moreover, the figures for the inhibition in assay [2] and in assay [3] were 20% and -7%, respectively. The outcome in assay [5], in assay [6], in assay [7] and in assay [8] was inactive.

For the compound `Cc1cc(C2CCN(CCCCNC(=O)c3ccc(-c4ccc(C#N)cc4)cc3)CC2)c(C)cc1OCCO`, the values for the growth inhibition in assay [1] and in assay [4] were 68% (active) and 96% (active), respectively. Besides, the results for the inhibition in assay [2] and in assay [3] were 20% and 2%, respectively. Moreover, the result in assay [5], in assay [6], in assay [7] and in assay [8] was inactive.

As to `COc1ccc(NC(=O)/C=C/c2ccccc2Cl)cc1OCCN1CCC(NCc2ccccc2)CC1`, the growth inhibition is 101% (active) in assay [1] and 106% (active) in assay [4]. Further, the inhibition was 28% in assay [2] and 7% in assay [3]. For the same compound, the result in assay [5], in assay [6], in assay [7] and in assay [8] was inactive.

Take `COc1ccc(F)cc1-c1ccc(C(=O)N2CCCN(c3ccc(C(F)(F)F)cn3)CC2)cc1`: the growth inhibition is 100% (active) in assay [1] and 101% (active) in assay [4]. Moreover, the inhibition in assay [2] is 4%; in assay [3], -3%. In addition, the outcome in assay [5], in assay [6], in assay [7] and in assay [8] was inactive.

Regarding `COc1ccc2nccc(C(=O)NC3CCC(CCN4CCc5cc(C#N)ccc5C4)CC3)c2c1` (stereo not drawn), the growth inhibition in assay [1] is 1%; in assay [4], 97% (active). The inhibition was 12% in assay [2] and 1% in assay [3]. Besides, the result in assay [5], in assay [6], in assay [7] and in assay [8] was inactive.

Regarding `CN1CCN(c2ccc(CNc3ccc4ncc(-c5ccc(OC(F)(F)F)cc5)n4n3)cc2)CC1`, the growth inhibition was 87% (active) in assay [1] and 94% (active) in assay [4]. Further, the inhibition in assay [2] is 13%; in assay [3], 0%. The result in assay [5], in assay [6], in assay [7] and in assay [8] was inactive.

Take `O=C(/C=C/c1ccc(Cl)c(Cl)c1)NCCCCN1CCC(c2c[nH]c3ccccc23)CC1`: the growth inhibition was 11% in assay [1] and 91% (active) in assay [4]. Besides, the inhibition in assay [2] was 57% (active); in assay [3], -2%. Further, the result in assay [5], in assay [6], in assay [7] and in assay [8] was inactive.

On to `CNC(=O)Cc1ccc(C(=O)Nc2cccc(-c3csc(-c4nc5ccccc5[nH]4)c3)c2)cc1`, for which the growth inhibition in assay [1] was 69% (active); in assay [4] it was 95% (active). For the same compound, the inhibition was 36% in assay [2] and 4% in assay [3]. Besides, the outcome in assay [5], in assay [6], in assay [7] and in assay [8] was inactive.

In the case of `O=C(NC1CCCCN(Cc2ccc3c(c2)OCCO3)C1)c1cc(-c2ccccc2F)cs1` (stereo not drawn), the growth inhibition in assay [1] is 19%; in assay [4], 92% (active). The inhibition in assay [2] was 8%; in assay [3], 1%. Moreover, the outcome in assay [5], in assay [6], in assay [7] and in assay [8] was inactive.

On to `Cc1noc(C)c1CN1Cc2ccccc2OC2(CCN(Cc3c[nH]c4cnccc34)CC2)C1`, for which the growth inhibition was 12% in assay [1] and 89% (active) in assay [4]. In addition, the inhibition is 19% in assay [2] and -2% in assay [3]. For the same compound, the result in assay [5], in assay [6], in assay [7] and in assay [8] was inactive.

As to `CCCCC(O)c1cc(O)c2c(c1)OC(C)(C)CC2C1=CCN(Cc2ccc3ccccc3c2)CC1` (stereo not drawn), the results for the growth inhibition in assay [1] and in assay [4] were 97% (active) and 100% (active), respectively. The values for the inhibition in assay [2] and in assay [3] were 7% and 3%, respectively. Also, the outcome in assay [5], in assay [6], in assay [7] and in assay [8] was inactive.

As to `NC(N)=NN=CC(=O)Nc1ccc(C(F)(F)F)cc1`, the growth inhibition in assay [1] was 9%; in assay [4], 100% (active). The inhibition in assay [2] is 5%; in assay [3], 1%. Also, the result in assay [5], in assay [6], in assay [7] and in assay [8] was inactive.

In the case of `COc1ccc2nccc(NC(=O)N3CCC(NCc4cc5ccccc5[nH]4)CC3)c2n1`, the growth inhibition was 29% in assay [1] and 85% (active) in assay [4]. The inhibition in assay [2] is 27%; in assay [3], -5%. In addition, the outcome in assay [5], in assay [6], in assay [7] and in assay [8] was inactive.

For `CCCCc1ccc(-c2c(N)nc(N)nc2CC)cc1`, the growth inhibition is 0% in assay [1] and 95% (active) in assay [4]. The inhibition was 63% (active) in assay [2] and -1% in assay [3]. Also, the outcome in assay [5], in assay [6], in assay [7] and in assay [8] was inactive.

These data come from PubChem BioAssay.
